Consider eleven molecules from ChEMBL document CHEMBL3988442, “University of Dundee, Small-Polar-MMV Screening Library” (2021).

For some of these results: Measured potencies and affinities stand elsewhere.

Holding throughout (set-up): scale not given: direction of the effect not stated beside the values
In assay [1] the target is Protein translocase subunit SecA (Escherichia coli (strain K12)) (UniProt P10408). In words: Assay to Identify E. coli SecA ATPase Inhibitors. The settings on record: 30 µM. In kind it is functional.
Sequence of Protein translocase subunit SecA (Escherichia coli (strain K12)) (P10408 whole entry): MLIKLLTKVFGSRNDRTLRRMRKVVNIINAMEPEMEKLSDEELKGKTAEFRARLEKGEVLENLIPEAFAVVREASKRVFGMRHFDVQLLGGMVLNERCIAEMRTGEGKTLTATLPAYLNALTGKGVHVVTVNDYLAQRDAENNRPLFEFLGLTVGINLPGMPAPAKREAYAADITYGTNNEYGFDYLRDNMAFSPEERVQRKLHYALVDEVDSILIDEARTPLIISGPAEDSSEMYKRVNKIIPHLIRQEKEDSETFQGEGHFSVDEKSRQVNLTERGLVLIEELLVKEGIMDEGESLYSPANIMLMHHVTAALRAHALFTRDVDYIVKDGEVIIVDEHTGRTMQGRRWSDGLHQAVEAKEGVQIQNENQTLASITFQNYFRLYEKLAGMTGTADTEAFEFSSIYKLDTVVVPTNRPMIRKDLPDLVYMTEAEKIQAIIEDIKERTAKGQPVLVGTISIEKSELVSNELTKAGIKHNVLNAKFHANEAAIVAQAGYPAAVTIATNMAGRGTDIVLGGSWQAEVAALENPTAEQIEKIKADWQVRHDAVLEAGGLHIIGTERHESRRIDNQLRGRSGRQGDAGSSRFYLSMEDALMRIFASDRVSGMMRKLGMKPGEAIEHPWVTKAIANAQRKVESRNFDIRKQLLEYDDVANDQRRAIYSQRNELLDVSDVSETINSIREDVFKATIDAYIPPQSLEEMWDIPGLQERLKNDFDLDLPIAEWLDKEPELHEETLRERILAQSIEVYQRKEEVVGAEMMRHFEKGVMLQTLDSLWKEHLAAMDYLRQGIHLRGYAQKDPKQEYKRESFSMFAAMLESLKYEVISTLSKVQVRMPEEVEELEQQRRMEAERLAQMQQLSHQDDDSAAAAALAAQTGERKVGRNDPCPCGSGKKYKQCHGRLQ
The target in assay [2] is T1, Ubiquitin-activating enzyme e1, putative (Leishmania donovani (strain BPK282A1)) (UniProt E9BSI1).
T1 sequence (whole entry): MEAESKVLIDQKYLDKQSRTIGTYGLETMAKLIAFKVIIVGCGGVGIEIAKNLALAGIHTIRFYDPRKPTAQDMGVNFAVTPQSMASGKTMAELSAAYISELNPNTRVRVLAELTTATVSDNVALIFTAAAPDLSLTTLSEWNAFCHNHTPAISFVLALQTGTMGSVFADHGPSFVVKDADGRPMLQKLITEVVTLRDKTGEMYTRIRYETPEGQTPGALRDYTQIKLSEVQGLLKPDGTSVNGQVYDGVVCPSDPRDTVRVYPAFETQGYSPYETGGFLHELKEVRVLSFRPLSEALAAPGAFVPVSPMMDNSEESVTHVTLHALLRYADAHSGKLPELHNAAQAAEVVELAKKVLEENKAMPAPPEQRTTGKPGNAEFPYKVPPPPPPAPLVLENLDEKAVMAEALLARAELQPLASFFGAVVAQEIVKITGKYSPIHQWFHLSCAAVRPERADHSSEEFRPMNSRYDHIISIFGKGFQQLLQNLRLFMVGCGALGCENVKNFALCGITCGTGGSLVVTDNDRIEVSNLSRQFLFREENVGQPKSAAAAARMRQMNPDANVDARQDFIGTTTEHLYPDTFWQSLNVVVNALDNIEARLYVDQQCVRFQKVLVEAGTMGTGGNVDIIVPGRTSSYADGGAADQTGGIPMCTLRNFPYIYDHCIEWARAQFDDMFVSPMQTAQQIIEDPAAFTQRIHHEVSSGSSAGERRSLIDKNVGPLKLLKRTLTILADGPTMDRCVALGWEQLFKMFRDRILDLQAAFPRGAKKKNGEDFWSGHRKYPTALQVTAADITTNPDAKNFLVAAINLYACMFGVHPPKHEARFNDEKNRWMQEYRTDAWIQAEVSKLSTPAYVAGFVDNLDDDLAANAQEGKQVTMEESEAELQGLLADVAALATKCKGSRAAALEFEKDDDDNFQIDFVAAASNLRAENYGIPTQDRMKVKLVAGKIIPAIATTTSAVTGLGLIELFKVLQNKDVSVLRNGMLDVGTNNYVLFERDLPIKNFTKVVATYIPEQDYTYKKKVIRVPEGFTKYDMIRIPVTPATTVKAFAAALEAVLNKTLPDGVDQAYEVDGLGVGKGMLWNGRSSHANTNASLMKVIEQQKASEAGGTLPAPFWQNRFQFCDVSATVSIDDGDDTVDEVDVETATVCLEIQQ
In words: Leishmania donovani Ubiquitin Activating Enzyme (LdE1). It is filed as functional. The settings on record: 30 µM.

Assay [3] has as its target AMP-activated protein kinase, AMPK (Homo sapiens) (UniProt P54646+O43741+P54619+Q9UGJ0+Q9Y478+Q13131+Q9UGI9). As to the kind of experiment: AMP-dependent Kinase enzyme assay. An in vitro enzyme assay that detects ADP turnover that is directly proportional to AMPK activity. This uses naive AMPK that is activated during the assay with MK-8722. It is filed as functional. The settings on record: 30 µM.

The target in assay [4] is Sialic acid-binding Ig-like lectin 9 (Homo sapiens) (UniProt Q9Y336). As to the kind of experiment: Hs-Siglec9 ALPHAscreen SOP 20170721. The settings on record: 10 µM. On the technique in general: Bead proximity is the source of the signal in Alpha formats.
Sequence of Sialic acid-binding Ig-like lectin 9 (Homo sapiens) (Q9Y336 whole entry): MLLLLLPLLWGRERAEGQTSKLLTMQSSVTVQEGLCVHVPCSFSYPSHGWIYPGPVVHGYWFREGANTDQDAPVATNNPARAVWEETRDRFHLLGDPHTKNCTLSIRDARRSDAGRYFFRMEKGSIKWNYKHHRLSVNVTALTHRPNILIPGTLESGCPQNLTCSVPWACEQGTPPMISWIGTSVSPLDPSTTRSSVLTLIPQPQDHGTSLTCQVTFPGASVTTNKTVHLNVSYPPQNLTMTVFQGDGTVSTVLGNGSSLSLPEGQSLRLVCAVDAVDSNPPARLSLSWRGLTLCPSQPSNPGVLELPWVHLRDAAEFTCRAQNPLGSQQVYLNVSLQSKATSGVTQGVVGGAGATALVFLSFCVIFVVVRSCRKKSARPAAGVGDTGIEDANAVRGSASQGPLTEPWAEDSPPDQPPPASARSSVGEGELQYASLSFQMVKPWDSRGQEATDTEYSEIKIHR
Assay [5] relates to Trypanosoma cruzi. In words: Trypanosoma cruzi phosphomannomutase and mannose-1-phosphate guanylyltransferase assay. In kind it is functional. The settings on record: 10 µM.
Assay [6] deals with T2, Arginase-2, mitochondrial (Homo sapiens) (UniProt P78540).
T2 sequence (whole entry): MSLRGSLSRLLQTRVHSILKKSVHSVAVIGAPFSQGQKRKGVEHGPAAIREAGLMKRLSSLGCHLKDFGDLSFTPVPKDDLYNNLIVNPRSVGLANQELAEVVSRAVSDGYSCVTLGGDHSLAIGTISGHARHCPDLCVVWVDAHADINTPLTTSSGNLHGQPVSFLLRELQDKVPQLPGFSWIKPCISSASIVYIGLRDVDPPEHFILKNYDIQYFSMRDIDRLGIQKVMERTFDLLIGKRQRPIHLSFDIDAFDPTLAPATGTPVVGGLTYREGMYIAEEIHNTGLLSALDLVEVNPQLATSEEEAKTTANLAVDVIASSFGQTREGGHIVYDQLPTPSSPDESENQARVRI
In words: in vitro enzyme assay to detect the production of urea directly proportional to the activity of Arginase II. Further: in the data most compounds retested in dose-response had high values. The settings on record: 33.3 µM. In kind it is functional.

The target in assay [7] is T3, Proteasome subunit beta (Trypanosoma cruzi) (UniProt O96673).
T3 sequence (whole entry): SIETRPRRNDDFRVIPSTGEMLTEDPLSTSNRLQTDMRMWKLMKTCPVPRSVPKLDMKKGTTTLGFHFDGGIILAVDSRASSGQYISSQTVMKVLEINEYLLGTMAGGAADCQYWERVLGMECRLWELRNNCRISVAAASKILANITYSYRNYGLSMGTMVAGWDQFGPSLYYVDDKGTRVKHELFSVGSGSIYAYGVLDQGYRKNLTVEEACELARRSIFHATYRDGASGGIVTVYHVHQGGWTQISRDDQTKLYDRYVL
As to the kind of experiment: Trypanosoma cruzi proteasome chymotrypsin-like activity (TcProtChymo) assay. Further: in the data most compounds retested in dose-response had high values. The settings on record: 9.37 µM. It is filed as functional.

The species named for assay [8] is Homo sapiens. As to the kind of experiment: To identify inhibition of the IFN signalling (Jak-Stat) pathway via expression of an eGFP reporter gene under the control of an IFN-stimulated response element (ISRE) containing MxA promoter. In kind it is functional. The settings on record: 30 µM.
The target in assay [9] is T4, Tyrosyl-tRNA synthetase, putative (Trypanosoma cruzi (strain CL Brener)) (UniProt Q4DSP6).
T4 sequence (whole entry): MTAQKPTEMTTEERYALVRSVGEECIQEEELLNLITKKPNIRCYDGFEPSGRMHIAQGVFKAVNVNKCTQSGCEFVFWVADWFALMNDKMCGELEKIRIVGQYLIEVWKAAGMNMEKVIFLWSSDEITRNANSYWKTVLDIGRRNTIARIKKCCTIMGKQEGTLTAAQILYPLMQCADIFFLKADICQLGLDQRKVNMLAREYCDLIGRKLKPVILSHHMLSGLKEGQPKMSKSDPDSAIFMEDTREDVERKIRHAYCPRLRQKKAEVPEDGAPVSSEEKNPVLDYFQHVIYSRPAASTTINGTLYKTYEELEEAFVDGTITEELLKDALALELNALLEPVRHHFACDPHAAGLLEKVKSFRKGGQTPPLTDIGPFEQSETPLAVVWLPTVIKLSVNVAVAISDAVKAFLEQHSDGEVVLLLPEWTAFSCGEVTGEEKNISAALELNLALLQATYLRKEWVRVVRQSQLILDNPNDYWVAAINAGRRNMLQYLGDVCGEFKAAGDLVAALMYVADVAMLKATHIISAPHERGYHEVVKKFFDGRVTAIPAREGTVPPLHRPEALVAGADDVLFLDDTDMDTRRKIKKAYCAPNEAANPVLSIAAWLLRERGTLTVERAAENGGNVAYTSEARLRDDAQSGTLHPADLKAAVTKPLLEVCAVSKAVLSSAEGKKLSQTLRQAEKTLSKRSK
In words: Trypanosoma cruzi tyrosyl tRNA synthetase (TcYRS) _High Tyrosine SOP. Further: in the data most compounds retested in dose-response had high values. It is filed as functional. The settings on record: 30 µM.

Assay [10] deals with T4, Tyrosyl-tRNA synthetase, putative (Trypanosoma cruzi (strain CL Brener)). As to the kind of experiment: Trypanosoma cruzi tyrosyl tRNA synthetase (TcYRS) SOP. It is filed as functional. The settings on record: 30 µM.
Assay [11] deals with Chromo domain-containing protein 1 (Saccharomyces cerevisiae (strain ATCC 204508 / S288c) (Baker's yeast)) (UniProt P32657). As to the kind of experiment: ScCHD-1 Enzyme Inhibition Assay. Further: in the data most compounds retested in dose-response had high values. It is filed as functional. The settings on record: 30 µM.
Sequence of Chromo domain-containing protein 1 (Saccharomyces cerevisiae (strain ATCC 204508 / S288c) (Baker's yeast)) (P32657 whole entry, the tested form may be a part): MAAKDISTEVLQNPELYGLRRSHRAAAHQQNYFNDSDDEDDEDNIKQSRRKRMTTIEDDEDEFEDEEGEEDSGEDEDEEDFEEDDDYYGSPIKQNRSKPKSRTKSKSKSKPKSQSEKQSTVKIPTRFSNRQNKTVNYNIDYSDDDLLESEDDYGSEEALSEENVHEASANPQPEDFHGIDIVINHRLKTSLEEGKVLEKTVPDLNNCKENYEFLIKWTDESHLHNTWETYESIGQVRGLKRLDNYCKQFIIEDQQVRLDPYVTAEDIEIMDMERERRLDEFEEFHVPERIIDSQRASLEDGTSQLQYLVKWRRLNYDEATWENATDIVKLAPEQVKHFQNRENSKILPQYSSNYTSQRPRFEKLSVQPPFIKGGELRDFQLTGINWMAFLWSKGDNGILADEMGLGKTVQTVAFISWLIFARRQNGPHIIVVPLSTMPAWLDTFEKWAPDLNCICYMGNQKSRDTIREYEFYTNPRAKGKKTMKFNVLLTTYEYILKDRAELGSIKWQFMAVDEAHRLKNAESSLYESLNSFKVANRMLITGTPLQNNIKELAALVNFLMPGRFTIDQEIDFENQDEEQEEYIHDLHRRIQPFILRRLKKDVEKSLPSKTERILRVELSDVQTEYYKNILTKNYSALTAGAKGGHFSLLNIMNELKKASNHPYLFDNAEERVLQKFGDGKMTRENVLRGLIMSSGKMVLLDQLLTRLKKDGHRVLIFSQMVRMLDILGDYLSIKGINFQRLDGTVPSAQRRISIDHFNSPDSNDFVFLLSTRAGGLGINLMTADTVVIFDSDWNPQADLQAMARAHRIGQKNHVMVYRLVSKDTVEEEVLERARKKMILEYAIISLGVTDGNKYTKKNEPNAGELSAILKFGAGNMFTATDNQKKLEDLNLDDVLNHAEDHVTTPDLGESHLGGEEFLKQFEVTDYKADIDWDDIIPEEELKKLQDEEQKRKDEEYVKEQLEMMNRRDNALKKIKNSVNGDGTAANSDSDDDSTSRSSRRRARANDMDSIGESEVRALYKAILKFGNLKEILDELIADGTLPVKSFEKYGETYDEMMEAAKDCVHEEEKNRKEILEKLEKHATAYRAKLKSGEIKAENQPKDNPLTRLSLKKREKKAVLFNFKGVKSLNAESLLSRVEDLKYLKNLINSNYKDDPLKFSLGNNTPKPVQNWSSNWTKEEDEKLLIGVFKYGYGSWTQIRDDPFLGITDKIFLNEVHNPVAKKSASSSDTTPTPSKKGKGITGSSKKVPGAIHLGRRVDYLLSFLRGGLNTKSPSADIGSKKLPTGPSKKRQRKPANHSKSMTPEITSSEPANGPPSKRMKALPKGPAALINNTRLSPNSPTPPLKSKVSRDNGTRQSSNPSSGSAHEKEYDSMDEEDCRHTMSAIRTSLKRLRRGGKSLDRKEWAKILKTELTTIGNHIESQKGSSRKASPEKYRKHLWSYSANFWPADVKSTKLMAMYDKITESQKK

As for `N#Cc1cn(CC(=O)NC2CC2)c2ccc(Br)cc2c1=O`, the Percent Effect is -3.54% in assay [1]; -2.67% in assay [2]; -3.82% in assay [3]; -2.14% in assay [4]; -1.27% in assay [5]; 2.6% in assay [6]. The Percent Effect in assay [7] is 14.7%; in assay [8] it was -0.582%; in [9] it was 0.546%; in assay [10], -3.7%; in assay [11], 74.8%.

With `CSc1ccccc1CN1CCn2nc(CNC(C)=O)cc2C1`, the Percent Effect in assay [1] stood at 0.00499%; in [2] it was 11%; in [3], 1.85%; in assay [4] it was 8.13%; in [5], 2.35%; in [6], 18.2%. Moreover, the Percent Effect in assay [7] is 18.6%; in assay [8], 15.7%; in assay [9] it was 6.45%; in assay [10], 20%; in [11] it was -3.35%.

In the case of `CCCS(=O)(=O)c1ncc(CN2CCC(CO)CC2)n1CC1CCCO1` (stereo unspecified), the Percent Effect was 0.687% in assay [1]; -6.94% in [2]; -2.25% in assay [3]; -1.43% in [4]; -5.34% in assay [5]; 0.442% in [6]. In addition, the Percent Effect in [7] is 4.74%; in assay [8], -4.14%; in assay [9], 0%; in assay [10] it was -7.69%; in [11], 5.71%.

`CC(C1CC1)N(C(=O)NCCCn1nc2ccccn2c1=O)C1CC1` (stereo unspecified): the Percent Effect in assay [1] was -5.32%; in assay [2] it was 16.4%; in assay [3], -9.44%; in [4] it was 24%; in assay [5], 3.13%; in assay [6], 20.9%. Moreover, the Percent Effect is 15.3% in [7]; 1.6% in assay [8]; 4.3% in [9]; 15% in assay [10]; -6.77% in assay [11].

As for `Cn1nc(C2CCCN(C(=O)Cc3ccsc3)C2)c2nccnc21` (stereo unspecified), the Percent Effect is -5.11% in [1]; 9.46% in [2]; 7.86% in assay [3]; 10.4% in assay [4]; -5.14% in assay [5]; -1.16% in assay [6]. The Percent Effect in assay [7] was 8.89%; in assay [8], 23.9%; in assay [9] it was -1.07%; in assay [10], 6.49%; in assay [11], -13.9%.

Consider `Cc1cc(CN(C)C(=O)C2CCS(=O)(=O)C2)no1` (stereo unspecified), for which the Percent Effect is 0.281% in assay [1]; 18.2% in [2]; -1.29% in [3]; -9.12% in assay [4]; 4.21% in [5]; 2.74% in assay [6]. For the same molecule, the Percent Effect in assay [7] is 14%; in [8], 31.4%; in assay [9], 5.71%; in assay [10], 21.2%; in assay [11], -8.16%.

For the molecule `CCOc1ccccc1OC1CCN(C(=O)c2ccc(=O)[nH]n2)CC1`, the Percent Effect is -2.99% in assay [1]; 13.2% in assay [2]; 2.58% in assay [3]; 7.38% in [4]; 3.76% in assay [5]; 2.3% in assay [6]. Also, the Percent Effect in assay [7] is 12.9%; in assay [8] it was 6.53%; in assay [9], 5.39%; in [10], 19.5%; in assay [11], -2.32%.

On to `NC(=O)C1CCN(CCc2ccc(NC(=O)C3CCC3)cc2)CC1`, for which the Percent Effect in assay [1] is -4.73%; in assay [2], 8.11%; in assay [3], -5.62%; in [4], 9.13%; in [5] it was 2.14%; in assay [6], -0.554%. Moreover, the Percent Effect in assay [7] was 2.87%; in [8] it was 6.62%; in assay [9], 6.93%; in [10], 23.2%; in assay [11], -5.51%.

For `Cc1ccc(CC(=O)N2CCCC(c3cc(C)[nH]n3)C2)cn1` (stereo unspecified), the Percent Effect was -4.35% in assay [1]; 13.5% in [2]; -1.96% in assay [3]; 17.6% in assay [4]; 5.66% in [5]; -4.25% in assay [6]. For the same molecule, the Percent Effect in assay [7] is 3.77%; in [8] it was 12.1%; in [9], 3.96%; in [10] it was 15.8%; in [11], -0.933%.

`CCc1nnc2n1CCN(C(=O)c1ccc(C(F)(F)F)nc1C)C2`: the Percent Effect in [1] was -6.11%; in [2] it was 20.2%; in [3], -4.83%; in [4], 14.3%; in assay [5] it was 5.95%; in assay [6], -6.08%. In addition, the Percent Effect in assay [7] was 9.09%; in assay [8] it was -2.36%; in assay [9], 2.46%; in assay [10], 16.5%; in assay [11], -8.19%.

With `COc1c(C2CCCN2C(=O)c2ccc3cc[nH]c3c2)c(C)nn1C` (stereo unspecified), the Percent Effect was -4% in [1]; 18.2% in assay [2]; 1.47% in [3]; -0.102% in [4]; 7.93% in assay [5]; -4.42% in [6]. Also, the Percent Effect in assay [7] was 7.68%; in assay [8], 3.62%; in assay [9], 4.76%; in assay [10] it was 14.1%; in assay [11], -21.5%.
